# Experimental data from paper PMC4552634, “A New Set of Chemical Starting Points with Plasmodium falciparum Transmission-Blocking Potential for Antimalarial Drug Discovery” (PLoS ONE, 2015).
# Among all 13,000 compounds or so, about 3,200 (25%) showed an effect of 50% or more. The list shows a part of the results.
# Tested on: P. falciparum stage V gametocytes
# Parameters: BacTiter-Glo ATP luminescence viability of purified stage V gametocytes in 384-well plates, per cent inhibition versus DMSO
# Details: 48 h, 5 µM; inhibitor
row,SMILES,% Inhibition
1,CC(C(=O)NC1CCN(c2ccnc(Nc3ccc(F)cc3)n2)C1)c1ccc(Cl)cc1 (centres unmarked) [TCMDC-133596],19.11%
2,O=C(O)C(F)(F)F.c1cc(CN2CCN(c3ccncc3)CC2)cc(-c2ccc(-c3nc4ccccc4[nH]3)s2)c1 [TCMDC-132909],11.83%
3,CCCNC[C@@H](O)[C@H](Cc1ccccc1)NC(=O)c1cc2c3c(c1)c(CC)cn3CCS(=O)(=O)N2C [TCMDC-135863],78.77%
4,CC(=O)Nc1ncc(C(=O)Nc2cccc(-c3ccc(-c4nc5ccc(F)cc5[nH]4)cc3)c2)s1 [TCMDC-136916],-12.2%
5,CN1CCCC(CN2CCN(Cc3cccc(-c4ccc(-c5nc6ccccc6[nH]5)cc4)c3)CC2)C1 (stereo not drawn) [TCMDC-133888],60.97%
6,COc1ccc2nccc([C@@H](O)CN3CCC(NCc4nc5c([N+](=O)[O-])cccc5[nH]4)CC3)c2c1 [TCMDC-140982],-2.529%
7,COc1cc2ncnc(Nc3ccc(OCc4ccccc4Br)c(OC)c3)c2cc1OC [TCMDC-131915],-3.642%
8,CC1(C)N=C(N)N=C(N)N1c1ccc(Oc2ccccc2)cc1 [TCMDC-137712],1.861%
9,COc1ccc(NC(=O)/C=C/c2ccccc2Cl)cc1OCCN1CCC(N(C)C)CC1 [TCMDC-140755],36.26%
10,Cc1c[nH]c2ccc(/C=C/C(=O)NC3CCC(CCN4CCc5ccc(C#N)cc5CC4)CC3)cc12 (centres unmarked) [TCMDC-139669],1.674%
11,c1cc(-c2ccc(CN3CCCC3)cc2)cc(-c2nc3ccccc3[nH]2)c1 [TCMDC-133794],34.22%
12,COc1cc(CCNCC(O)c2ccc([N+](=O)[O-])c(OCc3ccccc3)c2)cc(OC)c1OC (centres unmarked) [TCMDC-132008],19.76%
13,N#CC1(c2ccccc2)CCN(c2nc(NCCCN3CCCC3=O)nc(N3CCCC4CCCCC43)n2)CC1 (centres unmarked) [TCMDC-139927],-17.2%
14,CC[C@@H]([C@@H](Cc1cc2ccccc2s1)C(=O)N[C@@H](CCCCNC(=O)OCc1ccccc1)C(=O)Nc1ccccn1)N(O)C=O [TCMDC-138086],8.625%
15,COc1cc(C)c(C(O)CNC(C)CCc2ccccc2)cc1C (stereo not drawn) [TCMDC-131251],28.09%
16,COc1ccc2nccc([C@@H](O)CN3CCC(NCc4cc5cccc(OC)c5o4)CC3)c2c1 [TCMDC-140683],-7.327%
17,COc1ccc(CN(C)CCCc2ccc(NC(=O)c3cc4ccccc4[nH]3)cc2)cc1OC [TCMDC-131855],-11.14%
18,O=S(=O)(Nc1ccc(CCN2CCCCC2CCN2CCCC2)cc1)c1ccc(-c2ccccc2)cc1 (centres unmarked) [TCMDC-134095],70.29%
19,COc1ccccc1/C=C/C(=O)NC1CCC(CCN2CCc3ccc(-c4cc(C)no4)cc3CC2)CC1 (centres unmarked) [TCMDC-139975],80.37%
20,CC(C)(C)c1ccc(N2C(N)=NC(N)=NC2(C)C)cc1 [TCMDC-137713],2.693%
21,O=C(Cn1c(CCc2cccc(F)c2F)cc(=O)c2cccnc21)N(CCn1ccnc1)Cc1ccc(-c2ccc(C(F)(F)F)cc2)cc1 [TCMDC-141474],11.29%

row,SMILES,% Inhibition
1,O=S(=O)(NCCN1CCCC1)c1ccc(-c2cccc(CNCc3ccsc3)c2)s1 [TCMDC-132274],102.4%
2,CC1CCCC(C)N1C[C@@H](O)CNS(=O)(=O)c1cccc(C(F)(F)F)c1 (some centres unmarked) [TCMDC-134258],4.939%
3,COC[C@H]1CCCN1Cc1ccc(-c2ccc(-c3nc4ccccc4[nH]3)s2)cc1 [TCMDC-136785],-1.728%
4,CCCCCCOc1ccc2ccccc2c1CNCCCCCCNCc1c(OCCCCCC)ccc2ccccc12 [TCMDC-137963],142.3%
5,Cc1cccc2nc(-c3cccc(-c4ccc(NC(=O)Cc5ccc[n+]([O-])c5)cc4)c3)[nH]c12 [TCMDC-136993],-15.96%
6,CCOc1cc(C(=O)NC2CCN(Cc3ccccc3)CC2)ccc1-c1nc2ccc(Cl)cc2[nH]1 [TCMDC-140912],-17.04%
7,CC1(C)N=C(N)N=C(N)N1OCCc1cccc2ccccc12 [TCMDC-131663],2.124%
8,CCCCCN1CCCC(NS(=O)(=O)c2ccc(C(=O)Nc3ccc(C(F)(F)F)cc3)cc2)C1 (centres unmarked) [TCMDC-133677],16.66%
9,NC(=O)C1CCN(Cc2ccc(-c3cccc(-c4nc5ccc(F)cc5[nH]4)c3)cc2)CC1 [TCMDC-132689],-35.18%
10,Clc1cnc2ccc3c(c2c1CCN1CCC(NCc2cc4c(cn2)OCCO4)CC1)OCCO3 [TCMDC-134566],24.75%
11,COc1ccc(CN2CCN(C(=O)c3cccs3)CC2)c(O)c1 [TCMDC-139298],16.42%
12,Cc1ccc(C)c2sc(N(CCCn3ccnc3)C(=O)C=Cc3cccs3)nc12 [TCMDC-124923],12.01%
13,NC(N)=NC(=O)Nc1cc(Br)c(Br)c(Br)c1 [TCMDC-137506],-8.388%
14,O=C(NCc1cccc2ccccc12)C1CCCN(C(=O)c2ccc(O)c(-c3ccc(Cl)c(Cl)c3)c2)C1 (stereo not drawn) [TCMDC-140894],15.24%
15,O=C(CCN1CCCCC1)Nc1ccc(Nc2nccc(NCC(O)c3ccccc3)n2)cc1 (centres unmarked) [TCMDC-136464],-29.58%
16,NCCCN(Cc1ccc(Cl)c(Cl)c1)C(=O)Nc1ccc(Cl)c(Cl)c1 [TCMDC-139415],96.81%
17,COc1ccc(CCNCc2ccc3nc(N)cc(C)c3c2)cc1 [TCMDC-138093],96.45%
18,CC(C)(CN)c1nc(-c2ccc(Cl)c(O)c2)c(-c2ccnc(N)n2)[nH]1 [TCMDC-141019],-19.39%
19,CN(C1CCC(NC(=O)/C=C/c2ccccc2)CC1)C1CC2(CCN(C(=O)OC(C)(C)C)CC2)c2ccccc21 (stereo not drawn) [TCMDC-132880],63.78%
20,CCCC(C)Nc1nc(C)cc(N[C@@H](Cc2ccccc2)C(=O)NCCc2ccccc2)n1 (some centres unmarked) [TCMDC-134766],6.892%
21,CC(C)C[C@H](NC(=O)c1ccc(OCCN2CCOCC2)cc1)C(=O)N[C@H](/C=N/N1CC(=O)NC1=O)CCc1ccccc1 [TCMDC-136155],17.61%

row,SMILES,% Inhibition
1,O=C(COc1ccc(Cl)c(Cl)c1)NCCCCCN1CCCN(C(=O)Nc2cc(Cl)cc(Cl)c2)CC1 [TCMDC-136293],78.53%
2,COc1ccc(CNCc2ccc(-c3cccc(-c4nc5cccc(C)c5[nH]4)c3)cc2)cc1.O=C(O)C(F)(F)F [TCMDC-132729],40.55%
3,CN(c1cc(NC(=O)c2ccccc2)ccn1)C1CCN(Cc2cccc(F)c2)CC1 [TCMDC-135011],9.307%
4,O=C(Nc1ccc(N2CCN(Cc3cccc(F)c3)CC2)cc1)c1cccs1 [TCMDC-134999],-0.3438%
5,Cc1cnc2cc3c(cc2c1N1CCN(C)CC1)NCC3 [TCMDC-140363],-97.35%
6,CN(C)CCN(C)Cc1ccc(-c2ccc3c(Nc4ccc(F)cc4Cl)ccnc3c2)o1 [TCMDC-138447],57.57%
7,O=C(/C=C/c1ccc(Cl)c(Cl)c1)NCCCCCCN1CCN(C(=O)Nc2cc(Cl)nc(Cl)c2)CC1 [TCMDC-135891],-18.09%
8,CCN1CCN(c2cc(C)c3cc(NC(=O)c4ccc(OC)c(OC)c4)ccc3n2)CC1 [TCMDC-123598],74.46%
9,O=C(C=Cc1ccc(C(=O)Nc2ccc(C3=NCCN3)cc2)cc1)Nc1ccc(C2=NCCN2)cc1 [TCMDC-137212],61.27%
10,OCCN1CCN(Cc2ccc(-c3cccc(-c4nc5ccc(C(F)(F)F)cc5[nH]4)c3)cc2)CC1 [TCMDC-133024],24.38%
11,O=C1CC(C(=O)Nc2cccc(-c3cccc(-c4nc5ccccc5[nH]4)c3)c2)c2ccccc2N1 (stereo not drawn) [TCMDC-137096],26.75%
12,CCC(C(=O)Nc1cc(=O)[nH]c2nc(-c3ccco3)nn12)c1ccccc1 (centres unmarked) [TCMDC-125323],-11.89%
13,Cc1nc(-c2nc(N3CCC(C(N)=O)CC3)ncc2-c2ccsc2)sc1C [TCMDC-125362],25.42%
14,COc1ccc(NC(=O)[C@H](Cc2ccccc2)Nc2cc(C)nc(NCc3ccccc3C)n2)cc1 [TCMDC-134904],-26.59%
15,NCc1ccc(CNCc2cccc(-c3cccc(-c4nc5ccc(F)cc5[nH]4)c3)c2)cc1 [TCMDC-132816],98.03%
16,CCCCN1C(=O)C2CC(=O)CC(C3CCCCC3)C2C1=O (stereo not drawn) [TCMDC-139128],18.42%
17,CCc1ccc(NC(=O)c2ccc(CN3CCCN(CC4CCCCC4)CC3)cc2)cc1 [TCMDC-136437],-21.72%
18,CCN(CC)/C(=N/C(=N)Nc1ccc(Cl)c(Cl)c1)NCCCCCCN/C(=N\C(=N)Nc1ccc(Cl)c(Cl)c1)N(CC)CC [TCMDC-131808],116.2%
19,N#Cc1cccc(Nc2nccc(Nc3ccc(Oc4ccccc4)cc3)n2)c1 [TCMDC-138558],-36.77%
20,CCOc1ccc(C(C)NC(=O)Cc2ccccc2F)cc1OCC (centres unmarked) [TCMDC-123564],31.28%
